This passage reports binding signal results from PMC7862700, “An all-to-all approach to the identification of sequence-specific readers for epigenetic DNA modifications on cytosine”.

Assay in all cases: DAPPL (digital affinity profiling via proximity ligation, sequencing); 10 mM Tris-HCl pH 7.5, 50 mM NaCl, 1 mM DTT, 4% glycerol, room temperature, 30 min; GST-TFs on glutathione beads, 16-mer random dsDNA library, 0.1% formaldehyde crosslink after washing; high values mean tight binding
For experiment [1], the target named is T1, FEV (Homo sapiens, UniProt Q99581 1-238).
T1 sequence: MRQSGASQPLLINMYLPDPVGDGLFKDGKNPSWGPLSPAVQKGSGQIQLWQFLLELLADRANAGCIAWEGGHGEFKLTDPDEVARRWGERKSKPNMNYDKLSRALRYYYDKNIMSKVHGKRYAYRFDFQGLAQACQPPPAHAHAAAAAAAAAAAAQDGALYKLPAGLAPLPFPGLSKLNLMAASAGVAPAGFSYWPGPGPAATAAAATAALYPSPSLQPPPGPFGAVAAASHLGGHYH
Conditions: protein: recombinant; tags: N-terminal GST; dsDNA, one strand shown. In short, it runs like this:
(§1)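 Each value of binding signal is a hexamer's read frequency for a factor divided by the same hexamer's frequency in the tag-only sample. Barcoded, bead-captured GST fusions of human transcription factors made in yeast were pooled with that sample and incubated with 200 nmole of a random double-stranded 16-mer DNA library in Tris/NaCl/DTT/glycerol buffer at room temperature for 30 min. Washing, 0.1% formaldehyde crosslinking, proximity ligation, PCR and Illumina NextSeq500 sequencing followed.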

In experiment [2] the target is ETV5 (Homo sapiens, UniProt P41161 1-510). Conditions: protein: recombinant; tags: N-terminal GST; dsDNA, one strand shown. In short, it runs like this:
as §1

Experiment [3] deals with HSF1 (Homo sapiens, UniProt Q00613 1-529). Conditions: protein: recombinant; tags: N-terminal GST; chain copies: 3; dsDNA, one strand shown. The essentials:
as §1

Experiment [4] concerns the target T2, SPIC (Homo sapiens, UniProt Q8N5J4 1-248).
T2 sequence: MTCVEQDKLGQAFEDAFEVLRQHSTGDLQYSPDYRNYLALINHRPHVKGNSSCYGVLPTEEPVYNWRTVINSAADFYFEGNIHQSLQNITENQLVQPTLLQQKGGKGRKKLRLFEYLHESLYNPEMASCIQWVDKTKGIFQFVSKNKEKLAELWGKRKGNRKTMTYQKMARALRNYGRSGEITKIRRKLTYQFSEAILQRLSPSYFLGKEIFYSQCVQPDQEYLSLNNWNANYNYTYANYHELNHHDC
Conditions: protein: recombinant; tags: N-terminal GST; dsDNA, one strand shown. The essentials: as §1

Experiment [5] deals with ELF4 (Homo sapiens, UniProt Q99607 1-663). The conditions noted are these: protein: recombinant; tags: N-terminal GST; dsDNA, one strand shown. In short, it runs like this: as §1
Sequence of ELF4 (Q99607 whole entry): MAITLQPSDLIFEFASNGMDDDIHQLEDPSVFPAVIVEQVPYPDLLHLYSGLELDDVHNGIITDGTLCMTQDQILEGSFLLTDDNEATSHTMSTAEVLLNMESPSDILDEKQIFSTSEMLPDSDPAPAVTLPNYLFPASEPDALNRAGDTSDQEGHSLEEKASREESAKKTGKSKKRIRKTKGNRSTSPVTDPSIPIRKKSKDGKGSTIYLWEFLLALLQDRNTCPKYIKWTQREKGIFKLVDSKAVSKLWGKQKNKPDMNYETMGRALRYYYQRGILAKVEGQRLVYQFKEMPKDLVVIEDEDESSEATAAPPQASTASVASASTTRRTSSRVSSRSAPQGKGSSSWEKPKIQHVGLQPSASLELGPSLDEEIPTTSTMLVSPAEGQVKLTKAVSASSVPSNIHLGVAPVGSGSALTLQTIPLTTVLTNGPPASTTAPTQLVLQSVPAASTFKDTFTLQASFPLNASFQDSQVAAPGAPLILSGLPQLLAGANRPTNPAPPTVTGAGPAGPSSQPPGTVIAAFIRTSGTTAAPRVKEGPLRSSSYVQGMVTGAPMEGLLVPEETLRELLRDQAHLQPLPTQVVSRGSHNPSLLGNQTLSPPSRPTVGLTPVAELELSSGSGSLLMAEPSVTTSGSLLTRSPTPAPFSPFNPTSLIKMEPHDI
Experiment [6] has as its target T3, ELK4 (Homo sapiens, UniProt P28324-2 1-405).
T3 sequence: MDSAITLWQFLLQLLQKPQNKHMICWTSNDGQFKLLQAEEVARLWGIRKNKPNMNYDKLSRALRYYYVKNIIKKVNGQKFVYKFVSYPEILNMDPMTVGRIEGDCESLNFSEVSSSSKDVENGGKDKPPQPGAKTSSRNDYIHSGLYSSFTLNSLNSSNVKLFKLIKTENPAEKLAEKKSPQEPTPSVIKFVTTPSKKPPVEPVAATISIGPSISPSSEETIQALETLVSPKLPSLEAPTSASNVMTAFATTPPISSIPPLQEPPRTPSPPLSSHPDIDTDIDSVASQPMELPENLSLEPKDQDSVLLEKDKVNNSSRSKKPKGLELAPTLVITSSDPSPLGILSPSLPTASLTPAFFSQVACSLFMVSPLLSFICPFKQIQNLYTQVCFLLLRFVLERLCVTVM
Conditions: protein: recombinant; tags: N-terminal GST; dsDNA, one strand shown. The essentials: as §1

The target of experiment [7] is T4, ETV2 (Homo sapiens, UniProt O00321 1-342).
T4 sequence: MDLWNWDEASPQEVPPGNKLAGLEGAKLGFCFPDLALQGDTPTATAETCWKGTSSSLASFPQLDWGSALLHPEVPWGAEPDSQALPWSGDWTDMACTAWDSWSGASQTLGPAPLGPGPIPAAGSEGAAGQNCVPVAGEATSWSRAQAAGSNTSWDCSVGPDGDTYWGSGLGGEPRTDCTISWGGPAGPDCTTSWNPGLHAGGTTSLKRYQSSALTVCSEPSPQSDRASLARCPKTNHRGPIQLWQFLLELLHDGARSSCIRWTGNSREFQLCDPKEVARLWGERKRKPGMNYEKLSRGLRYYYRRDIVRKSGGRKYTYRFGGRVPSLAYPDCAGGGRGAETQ
Conditions: protein: recombinant; tags: N-terminal GST; dsDNA, one strand shown. The essentials: as §1

The target of experiment [8] is T5, ELF3 (Homo sapiens, UniProt P78545 1-371).
T5 sequence: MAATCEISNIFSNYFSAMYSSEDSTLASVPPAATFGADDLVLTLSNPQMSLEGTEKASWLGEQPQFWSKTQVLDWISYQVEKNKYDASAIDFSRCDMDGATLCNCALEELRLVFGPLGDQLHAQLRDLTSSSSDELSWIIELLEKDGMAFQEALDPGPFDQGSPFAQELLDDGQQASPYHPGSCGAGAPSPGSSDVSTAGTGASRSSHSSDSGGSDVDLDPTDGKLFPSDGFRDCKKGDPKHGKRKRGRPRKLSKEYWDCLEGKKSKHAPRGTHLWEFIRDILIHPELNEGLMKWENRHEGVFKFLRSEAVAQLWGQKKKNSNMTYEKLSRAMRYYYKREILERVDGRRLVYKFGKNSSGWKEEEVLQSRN
The conditions noted are these: protein: recombinant; tags: N-terminal GST; dsDNA, one strand shown. In short, it runs like this: as §1

Experiment [9] concerns the target CRX (Homo sapiens, UniProt O43186 1-299). The conditions noted are these: protein: recombinant; tags: N-terminal GST; dsDNA, one strand shown. In short, it runs like this: as §1
Experiment [10] addresses ETV1 (Homo sapiens, UniProt P50549 1-477). The conditions noted are these: protein: recombinant; tags: N-terminal GST; dsDNA, one strand shown. The essentials: as §1
Experiment [11] has as its target T6, ERF (Homo sapiens, UniProt P50548 1-548).
T6 sequence: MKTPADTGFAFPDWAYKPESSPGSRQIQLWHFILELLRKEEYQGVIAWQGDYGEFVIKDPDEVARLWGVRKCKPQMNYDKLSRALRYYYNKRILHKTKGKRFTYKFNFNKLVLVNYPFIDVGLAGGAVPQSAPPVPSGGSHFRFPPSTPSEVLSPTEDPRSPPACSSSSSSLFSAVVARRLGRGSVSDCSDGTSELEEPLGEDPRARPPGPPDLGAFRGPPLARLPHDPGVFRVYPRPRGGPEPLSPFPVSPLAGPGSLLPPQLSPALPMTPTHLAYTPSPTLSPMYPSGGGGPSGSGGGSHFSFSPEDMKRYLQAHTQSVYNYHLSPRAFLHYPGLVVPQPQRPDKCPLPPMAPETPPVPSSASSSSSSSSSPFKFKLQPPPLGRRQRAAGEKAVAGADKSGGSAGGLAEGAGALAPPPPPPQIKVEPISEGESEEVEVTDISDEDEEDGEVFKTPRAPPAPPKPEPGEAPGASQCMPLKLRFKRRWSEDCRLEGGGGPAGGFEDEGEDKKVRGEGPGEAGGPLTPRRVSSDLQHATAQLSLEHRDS
Conditions: protein: recombinant; tags: N-terminal GST; dsDNA, one strand shown. The essentials: as §1

Experiment [12] has as its target T7, ETV3L (Homo sapiens, UniProt Q6ZN32 1-361).
T7 sequence: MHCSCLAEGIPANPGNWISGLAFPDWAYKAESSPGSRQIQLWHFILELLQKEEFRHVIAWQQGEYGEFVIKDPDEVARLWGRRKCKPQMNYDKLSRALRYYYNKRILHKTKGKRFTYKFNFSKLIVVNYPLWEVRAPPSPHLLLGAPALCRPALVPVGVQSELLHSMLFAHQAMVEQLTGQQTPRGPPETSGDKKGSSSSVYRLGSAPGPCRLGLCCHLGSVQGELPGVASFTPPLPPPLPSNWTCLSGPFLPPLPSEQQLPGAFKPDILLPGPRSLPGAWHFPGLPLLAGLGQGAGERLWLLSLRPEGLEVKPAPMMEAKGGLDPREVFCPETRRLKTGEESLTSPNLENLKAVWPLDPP
The conditions noted are these: protein: recombinant; tags: N-terminal GST; dsDNA, one strand shown. The essentials: as §1

In experiment [13] the target is T8, ETS2 (Homo sapiens, UniProt P15036 1-469).
T8 sequence: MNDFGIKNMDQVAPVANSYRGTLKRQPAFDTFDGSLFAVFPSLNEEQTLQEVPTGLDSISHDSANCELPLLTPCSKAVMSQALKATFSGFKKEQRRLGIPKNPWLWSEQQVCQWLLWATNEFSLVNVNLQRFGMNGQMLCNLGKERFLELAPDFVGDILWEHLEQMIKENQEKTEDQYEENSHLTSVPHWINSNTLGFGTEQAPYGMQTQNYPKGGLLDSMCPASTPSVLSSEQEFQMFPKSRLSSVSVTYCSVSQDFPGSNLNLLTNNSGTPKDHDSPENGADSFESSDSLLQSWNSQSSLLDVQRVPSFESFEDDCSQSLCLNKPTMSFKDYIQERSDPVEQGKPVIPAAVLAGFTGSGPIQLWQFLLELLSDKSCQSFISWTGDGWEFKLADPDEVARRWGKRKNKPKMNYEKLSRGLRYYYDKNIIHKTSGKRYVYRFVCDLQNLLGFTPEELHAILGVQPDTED
The conditions noted are these: protein: recombinant; tags: N-terminal GST; dsDNA, one strand shown. In short, it runs like this: as §1

The target of experiment [14] is T9, SPDEF (Homo sapiens, UniProt O95238 1-335).
T9 sequence: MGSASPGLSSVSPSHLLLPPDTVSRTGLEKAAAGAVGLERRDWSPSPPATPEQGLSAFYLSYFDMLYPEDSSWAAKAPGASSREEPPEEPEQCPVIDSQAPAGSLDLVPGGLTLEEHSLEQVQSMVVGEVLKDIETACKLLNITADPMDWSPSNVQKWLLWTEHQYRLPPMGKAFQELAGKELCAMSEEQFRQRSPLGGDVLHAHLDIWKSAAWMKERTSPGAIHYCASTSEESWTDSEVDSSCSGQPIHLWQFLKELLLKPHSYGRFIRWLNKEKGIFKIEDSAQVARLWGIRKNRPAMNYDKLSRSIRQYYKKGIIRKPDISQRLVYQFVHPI
Conditions: protein: recombinant; tags: N-terminal GST; dsDNA, one strand shown. The essentials:
as §1

The target of experiment [15] is T10, ETV7 (Homo sapiens, UniProt Q9Y603 1-341).
T10 sequence: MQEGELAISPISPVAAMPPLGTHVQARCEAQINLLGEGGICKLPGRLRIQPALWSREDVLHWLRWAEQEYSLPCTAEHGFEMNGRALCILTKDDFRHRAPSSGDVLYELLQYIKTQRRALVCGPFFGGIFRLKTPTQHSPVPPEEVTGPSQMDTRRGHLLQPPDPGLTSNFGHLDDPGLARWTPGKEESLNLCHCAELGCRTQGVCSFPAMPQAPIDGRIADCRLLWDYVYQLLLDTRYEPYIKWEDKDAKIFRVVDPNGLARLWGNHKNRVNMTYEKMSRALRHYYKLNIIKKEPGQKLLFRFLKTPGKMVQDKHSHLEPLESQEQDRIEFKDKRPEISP
The conditions noted are these: protein: recombinant; tags: N-terminal GST; dsDNA, one strand shown. The essentials:
as §1

For experiment [16], the target named is T11, ELF5 (Homo sapiens, UniProt Q9UKW6-2 1-255).
T11 sequence: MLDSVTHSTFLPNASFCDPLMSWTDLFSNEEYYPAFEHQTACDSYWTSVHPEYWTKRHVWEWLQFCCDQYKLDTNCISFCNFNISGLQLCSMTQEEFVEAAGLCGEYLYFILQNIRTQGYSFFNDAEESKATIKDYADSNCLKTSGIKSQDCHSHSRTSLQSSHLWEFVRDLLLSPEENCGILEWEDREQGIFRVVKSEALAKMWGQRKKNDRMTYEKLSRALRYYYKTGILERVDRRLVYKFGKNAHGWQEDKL
Conditions: protein: recombinant; tags: N-terminal GST; dsDNA, one strand shown. The essentials: as §1

The target of experiment [17] is T12, ETV3 (Homo sapiens, UniProt P41162-2 1-143).
T12 sequence: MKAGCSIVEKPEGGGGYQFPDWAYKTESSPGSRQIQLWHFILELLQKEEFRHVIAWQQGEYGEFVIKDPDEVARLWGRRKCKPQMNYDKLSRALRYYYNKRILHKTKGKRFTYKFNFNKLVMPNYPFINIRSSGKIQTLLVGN
Conditions: protein: recombinant; tags: N-terminal GST; dsDNA, one strand shown. In short, it runs like this:
as §1

Experiment [18] has as its target ETV6 (Homo sapiens, UniProt P41212 1-452). The conditions noted are these: protein: recombinant; tags: N-terminal GST; dsDNA, one strand shown. In short, it runs like this: as §1

Sequence of ETV6 (P41212 whole entry): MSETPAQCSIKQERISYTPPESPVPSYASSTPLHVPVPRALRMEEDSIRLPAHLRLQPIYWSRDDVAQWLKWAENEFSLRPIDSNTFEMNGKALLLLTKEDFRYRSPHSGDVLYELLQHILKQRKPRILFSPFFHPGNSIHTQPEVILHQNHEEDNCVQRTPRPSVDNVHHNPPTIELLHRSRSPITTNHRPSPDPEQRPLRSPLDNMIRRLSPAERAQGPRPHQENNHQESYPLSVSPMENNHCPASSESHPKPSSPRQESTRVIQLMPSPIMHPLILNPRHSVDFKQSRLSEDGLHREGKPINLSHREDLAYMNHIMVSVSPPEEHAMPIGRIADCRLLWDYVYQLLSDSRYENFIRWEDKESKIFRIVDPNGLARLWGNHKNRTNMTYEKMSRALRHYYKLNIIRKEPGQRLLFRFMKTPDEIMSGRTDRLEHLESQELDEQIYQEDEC
Sequence of CRX (O43186 whole entry): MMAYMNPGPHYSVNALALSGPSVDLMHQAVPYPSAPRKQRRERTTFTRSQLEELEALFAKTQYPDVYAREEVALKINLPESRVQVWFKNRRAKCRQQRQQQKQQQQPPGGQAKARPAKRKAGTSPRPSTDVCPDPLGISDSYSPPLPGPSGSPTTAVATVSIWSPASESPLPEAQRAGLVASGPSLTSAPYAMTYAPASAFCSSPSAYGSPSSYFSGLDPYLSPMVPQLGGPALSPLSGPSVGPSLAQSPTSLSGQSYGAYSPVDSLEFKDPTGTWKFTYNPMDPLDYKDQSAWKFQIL
Sequence of ETV5 (P41161 whole entry): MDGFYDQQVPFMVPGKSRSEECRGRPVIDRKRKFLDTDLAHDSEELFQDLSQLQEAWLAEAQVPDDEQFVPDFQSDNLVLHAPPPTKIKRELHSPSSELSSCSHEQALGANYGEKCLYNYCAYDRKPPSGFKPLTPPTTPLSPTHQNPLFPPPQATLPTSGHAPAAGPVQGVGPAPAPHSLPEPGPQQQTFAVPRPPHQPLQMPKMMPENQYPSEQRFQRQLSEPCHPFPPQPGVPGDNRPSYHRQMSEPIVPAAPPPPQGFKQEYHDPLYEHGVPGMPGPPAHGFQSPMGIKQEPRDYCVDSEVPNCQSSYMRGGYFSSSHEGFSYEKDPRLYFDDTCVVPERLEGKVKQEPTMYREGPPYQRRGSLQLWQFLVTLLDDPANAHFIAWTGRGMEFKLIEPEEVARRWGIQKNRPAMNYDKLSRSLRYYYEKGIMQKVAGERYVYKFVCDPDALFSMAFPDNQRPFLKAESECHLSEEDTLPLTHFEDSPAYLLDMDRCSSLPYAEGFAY
Sequence of ETV1 (P50549 whole entry): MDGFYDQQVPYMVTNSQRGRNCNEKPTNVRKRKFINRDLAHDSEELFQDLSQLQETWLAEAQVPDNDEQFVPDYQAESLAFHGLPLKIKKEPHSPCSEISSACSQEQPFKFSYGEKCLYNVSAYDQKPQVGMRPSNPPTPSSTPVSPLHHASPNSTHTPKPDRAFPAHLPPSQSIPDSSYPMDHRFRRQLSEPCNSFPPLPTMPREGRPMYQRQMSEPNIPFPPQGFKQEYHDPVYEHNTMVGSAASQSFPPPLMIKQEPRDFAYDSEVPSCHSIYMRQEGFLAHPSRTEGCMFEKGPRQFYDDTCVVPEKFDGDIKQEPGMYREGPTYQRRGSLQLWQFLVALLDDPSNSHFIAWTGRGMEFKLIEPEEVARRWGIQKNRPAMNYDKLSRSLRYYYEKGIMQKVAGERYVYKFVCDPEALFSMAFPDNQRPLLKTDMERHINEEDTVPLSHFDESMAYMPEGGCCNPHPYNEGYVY
Sequence of HSF1 (Q00613 whole entry): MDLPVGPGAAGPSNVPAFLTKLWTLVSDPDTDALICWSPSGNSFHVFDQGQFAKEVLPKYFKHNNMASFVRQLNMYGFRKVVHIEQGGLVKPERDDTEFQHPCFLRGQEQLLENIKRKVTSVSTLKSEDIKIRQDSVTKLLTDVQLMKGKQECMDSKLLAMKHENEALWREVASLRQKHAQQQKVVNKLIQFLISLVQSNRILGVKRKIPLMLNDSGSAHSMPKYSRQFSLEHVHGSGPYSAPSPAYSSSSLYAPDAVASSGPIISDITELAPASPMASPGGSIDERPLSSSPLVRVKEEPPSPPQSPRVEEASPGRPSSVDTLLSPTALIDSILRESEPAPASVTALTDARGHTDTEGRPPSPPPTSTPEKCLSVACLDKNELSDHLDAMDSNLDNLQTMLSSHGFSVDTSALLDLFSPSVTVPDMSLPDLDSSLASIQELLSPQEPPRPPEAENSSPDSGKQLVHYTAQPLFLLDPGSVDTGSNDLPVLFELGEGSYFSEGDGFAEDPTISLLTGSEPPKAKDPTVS

Regarding AGAATT, the binding signal in experiment [1] was 1.08 fold enrichment (6-mer frequency, TF over GST control); in experiment [2], 1.13 fold enrichment (6-mer frequency, TF over GST control); in [3], 2.2 fold enrichment (6-mer frequency, TF over GST control); in [4], 1.24 fold enrichment (6-mer frequency, TF over GST control); in experiment [5], 1.24 fold enrichment (6-mer frequency, TF over GST control); in [6], 1.2 fold enrichment (6-mer frequency, TF over GST control). The binding signal is 1.06 fold enrichment (6-mer frequency, TF over GST control) in experiment [7]; 1.04 fold enrichment (6-mer frequency, TF over GST control) in [8]; 1.76 fold enrichment (6-mer frequency, TF over GST control) in experiment [9]; 1.16 fold enrichment (6-mer frequency, TF over GST control) in experiment [10]; 1.17 fold enrichment (6-mer frequency, TF over GST control) in experiment [11]; 1.17 fold enrichment (6-mer frequency, TF over GST control) in experiment [12]. In addition, the binding signal in [13] is 1.14 fold enrichment (6-mer frequency, TF over GST control); in experiment [14], 1.05 fold enrichment (6-mer frequency, TF over GST control); in experiment [15] it was 1.13 fold enrichment (6-mer frequency, TF over GST control); in experiment [16], 1.1 fold enrichment (6-mer frequency, TF over GST control); in experiment [17], 1.09 fold enrichment (6-mer frequency, TF over GST control); in experiment [18], 1.2 fold enrichment (6-mer frequency, TF over GST control).
